# Reference: the supplement of paper PMC12645437, “Orthogonal IMiD-Degron Pairs Induce Selective Protein Degradation in Cells” (ACS Chemical Biology, 2025)
# In all, about 8,300 sequences were measured (“log2 fold change of degron read counts, EGFP-low vs EGFP+ sorted cells (limma voom), compound-induced degradation”: median about -1.1, highest 2% from about 3.2 on). What follows is part of a selection rich in the highest values, with near analogues and random picks from the rest.
# T1: CRBN, Q96SW2
# T1 chain: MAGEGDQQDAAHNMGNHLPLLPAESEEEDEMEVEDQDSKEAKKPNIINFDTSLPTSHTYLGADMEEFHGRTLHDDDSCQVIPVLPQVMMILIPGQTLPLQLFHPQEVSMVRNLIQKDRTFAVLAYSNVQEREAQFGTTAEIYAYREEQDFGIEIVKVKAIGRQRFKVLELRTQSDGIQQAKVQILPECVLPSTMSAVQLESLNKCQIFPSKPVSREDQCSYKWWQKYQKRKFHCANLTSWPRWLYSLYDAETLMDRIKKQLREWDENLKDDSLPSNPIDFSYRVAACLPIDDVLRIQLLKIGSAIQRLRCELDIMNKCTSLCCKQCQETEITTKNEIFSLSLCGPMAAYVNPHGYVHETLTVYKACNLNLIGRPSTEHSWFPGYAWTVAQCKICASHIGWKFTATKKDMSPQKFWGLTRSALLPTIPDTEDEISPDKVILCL
# Target: T1, CRBN, Q96SW2
# Assay: log2 fold change of degron read counts, EGFP-low vs EGFP+ sorted cells (limma voom), compound-induced degradation; higher = more compound-induced degradation of the degron-EGFP fusion; degrons are variants of IKZF1/3 zinc finger 2; compound dose not given here
# Details: Jurkat, 18 h
# [1] = compound: compound 19 (5-tert-butyl-thalidomide)
# [2] = compound: compound 22 (5-morpholino-thalidomide)
# [3] = compound: compound 33 (diphenyl IMiD analogue)
# 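Further: pooled lentiviral library of zinc finger degron-EGFP fusions in mCherry-positive Jurkat cells, FACS-sorted after compound exposure, with degron abundance counted by next-generation sequencing.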
sequence,measurement,setting,value
"FICEICGRAFTQKGNLLRHIKL [46F_47I_49E_50I_52G_53R_54A_55F_67L_, Q9UKT9]",log2 fold change of degron read counts,[1],-2.83
same,log2 fold change of degron read counts,[2],-1.59
same,log2 fold change of degron read counts,[3],-1.38
same,log2 fold change of degron read counts,compound: thalidomide,-0.306
"FNCPVCGAHFTQKGNLLRHIKL [46F_47N_49P_50V_52G_53A_54H_55F_67L_, Q9UKT9]",log2 fold change of degron read counts,[1],2.14
same,log2 fold change of degron read counts,[2],0.242
same,log2 fold change of degron read counts,[3],0.245
same,log2 fold change of degron read counts,compound: thalidomide,0.138
"FRCEQCGAMFTQKGNLLRHIKL [46F_47R_49E_50Q_52G_53A_54M_55F_67L_, Q9UKT9]",log2 fold change of degron read counts,[1],-2.73
same,log2 fold change of degron read counts,[2],-3.44
same,log2 fold change of degron read counts,[3],-1.59
same,log2 fold change of degron read counts,compound: thalidomide,-1.56
"FNCDQCGAAFTQKGNLLRHIKL [46F_47N_49D_50Q_52G_53A_54A_55F_67L_, Q9UKT9]",log2 fold change of degron read counts,[1],-1.89
same,log2 fold change of degron read counts,[2],-2.81
same,log2 fold change of degron read counts,[3],-2.8
same,log2 fold change of degron read counts,compound: thalidomide,-2.92
"LHCEICGFHCTQKGNLLRHIKL [46L_47H_49E_50I_52G_53F_54H_55C_67L_, Q9UKT9]",log2 fold change of degron read counts,[1],1.32
same,log2 fold change of degron read counts,[2],1.17
same,log2 fold change of degron read counts,[3],1.52
same,log2 fold change of degron read counts,compound: thalidomide,1.23
"LCCNQCGFECTQKGNLLRHIKL [46L_47C_49N_50Q_52G_53F_54E_55C_67L_, Q9UKT9]",log2 fold change of degron read counts,[1],-2.68
same,log2 fold change of degron read counts,[2],-2.78
same,log2 fold change of degron read counts,[3],-2.7
same,log2 fold change of degron read counts,compound: thalidomide,-2.45
"FMCDVCGAAFTQKGNLLRHIKL [46F_47M_49D_50V_52G_53A_54A_55F_67L_, Q9UKT9]",log2 fold change of degron read counts,[1],-0.0468
same,log2 fold change of degron read counts,[2],1.05
same,log2 fold change of degron read counts,[3],2.19
same,log2 fold change of degron read counts,compound: thalidomide,-0.154
"FCCEVCGADFTQKGNLLRHIKL [46F_47C_49E_50V_52G_53A_54D_55F_67L_, Q9UKT9]",log2 fold change of degron read counts,[1],-0.0408
same,log2 fold change of degron read counts,[2],-0.873
same,log2 fold change of degron read counts,[3],0.0623
same,log2 fold change of degron read counts,compound: thalidomide,-0.497
